This note sets out measurements from ChEMBL document CHEMBL4513216, “Probing the Open Global Health Chemical Diversity Library for Multistage-Active Starting Points for Next-Generation Antimalarials” (ACS Infect Dis, 2020).

Molecules are shown by their SMILES. The whole screen tested about 69,000 compounds, of which about 8,600 (12%) showed an effect of 50% or more. The list comes from a sample in which strong results are over-represented; it also holds similar structures and randomly drawn compounds.

The test system of this test is Plasmodium berghei. Nature of the test: Screen against P. berghei liver stage (PbLuc), transformed with Luciferase, at 10uM. It is filed as functional, HepG2. The conditions noted are these: tested at 10 uM.
Turning to `COc1cccc(CCC2CCCN(C(C)=O)C2)c1` (stereo not drawn), the INHIBITION is reported as -10.9%.

Take `COc1ccc(C2(NC(=O)CCn3cncn3)CCCCC2)cc1`: the INHIBITION stood at 62.6%.

With `Cc1nccn1CCC1CCCCN1C(=O)c1ccc2nonc2c1` (stereo not drawn), the INHIBITION is listed as -17.5%.

For `Cc1cnc(CN2CCCC2c2noc(C3CC3)n2)cn1` (stereo not drawn), the INHIBITION was -4.94%.

Consider `Cc1nc(C2CCCCN2S(C)(=O)=O)no1` (stereo not drawn), for which the INHIBITION is listed as -4.87%.

`CN(C)Cc1cnc(C2CCN(C(=O)c3cccc(F)c3)C2)[nH]1` (stereo not drawn): the INHIBITION is on record as 41.7%.

`Cn1nnc2c1CCN(Cc1nccs1)C2COCc1ccccc1` (stereo not drawn): the INHIBITION is recorded as 15.9%.

Consider `c1coc(CN2CCO[C@H]3[C@H](OCC4CC4)CC[C@@H]32)c1`, for which the INHIBITION came to -2.27%.

Take `CO[C@H]1CN(Cc2cc(F)ccc2F)CC[C@@]12CCCO2`: the INHIBITION was determined as -9.27%.

For `CN(C)c1cc(CNC(=O)c2cn(-c3ccc(F)cc3)nn2)ccn1`, the INHIBITION was 70.6%.

As for `Fc1ccc(Oc2nccnc2C2CCN(C3CCOCC3)CC2)cc1`, the INHIBITION is on record as 38.7%.

Turning to `O=C(c1ccnc(NC2CC2)c1)N1CCCC1c1cccc(Br)c1` (stereo not drawn), the INHIBITION amounted to -96.5%.

Regarding `O=C(CSc1nncs1)N1CCN(Cc2ccc(Cl)s2)CC1`, the INHIBITION came to 2.37%.

As for `Cc1c(C(=O)N2CCN(c3ccccn3)CC2)n(C)c2ccc(Cl)cc12`, the INHIBITION is on record as 34%.

Regarding `CC(C)C(=O)NC1CCCN(C(=O)c2ccccc2O)C1` (stereo not drawn), the INHIBITION is recorded as 8.64%.

As for `O=S(=O)(c1cncc(F)c1)N1CCC2(CCCCC2)C1`, the INHIBITION is listed as 19.3%.

As to `Cc1ncc(CN(C)c2nc3c(cnn3C(C)(C)C)c(=O)[nH]2)s1`, the INHIBITION came to 30.8%.

Turning to `Cc1ccc(NC2(C(=O)N3CCn4cncc4C3)CCCCC2)cc1C`, the INHIBITION came to 42.1%.

Turning to `CN(C)c1ncc(-c2cc(C(=O)NC(C)(C)CO)n(CC3CC3)c2)cn1`, the INHIBITION was -21.1%.

On to `CCN(Cc1ccc2c(c1)OCO2)S(=O)(=O)N(C)C`, for which the INHIBITION was found to be -21.9%.

For the compound `O=C1C[C@H]2[C@@H](CCN2C(=O)Cc2cccs2)N1CC1CC1`, the INHIBITION stood at -38.1%.

Take `COC(=O)c1ccc(-c2noc(CN(CCO)Cc3cccs3)n2)cc1`: the INHIBITION was 51%.

`CCNc1cc2c(nn1)CCN(C(=O)Cc1ccc(C)s1)C2`: the INHIBITION is recorded as 37.4%.

As to `CC1(C)CC(N(Cc2ccncc2)Cc2cccnc2)CC(C)(C)N1`, the INHIBITION was found to be 50.1%.

In the case of `CC(C)[C@H]1CN(Cc2ccccc2C#N)C[C@@H]1NC(=O)C1CCOCC1`, the INHIBITION is given as 45.9%.

As to `c1ccc(COC[C@H]2CC[C@H]3[C@H](CCN3Cc3cccnc3)O2)nc1`, the INHIBITION is listed as 29.9%.

With `OCC1(Cc2cccc(Cl)c2)CCCN(c2ncccn2)C1` (stereo not drawn), the INHIBITION came out at 11.4%.

`O=C(N1CCCC1)N1CCC[C@]2(C[C@@H](OCc3ccncc3)CO2)C1`: the INHIBITION is reported as 53.9%.

For the compound `Cc1cncc(C(=O)N2CCO[C@H]3[C@H](Oc4ccccn4)CC[C@@H]32)c1`, the INHIBITION came to 72.9%.

On to `N#Cc1ccsc1NC(=O)CN1CCn2c(nnc2C2CC2)C1`, for which the INHIBITION is listed as 23.4%.

Turning to `Cc1cccnc1CN1CCOC(Cc2cccc3ccccc23)C1` (stereo not drawn), the INHIBITION is reported as 42.1%.

As to `CN(C)c1ncnc2c1CCN(C(=O)c1cccnc1)CC2`, the INHIBITION is on record as 20.6%.

As for `N#Cc1cccc(CN2CC[C@@H]3[C@@H]2CC(=O)N3Cc2cccnc2)c1`, the INHIBITION was 22.7%.

`CC(=O)N1CCN(C(=O)c2cnn(-c3ccccc3Cl)c2)CC1`: the INHIBITION was found to be 56.1%.

As for `CCN(C)C(=O)c1coc(COc2ccccc2)n1`, the INHIBITION worked out at -8.47%.

As for `O=C(NCCNc1ccc(C(F)(F)F)cn1)c1cncc(Br)c1`, the INHIBITION is recorded as 26.1%.

Consider `O=C(C1CC1)N1C[C@H]2CCCN(S(=O)(=O)c3ccc(Cl)s3)[C@H]2C1`, for which the INHIBITION was 31.3%.

On to `Cc1nnc(CNC(=O)C2CSCCC(=O)N2)o1` (stereo not drawn), for which the INHIBITION was found to be -5.22%.

As for `Cc1ccc(OC2(C(=O)O)CCN(C(=O)CCc3ccco3)CC2)cc1`, the INHIBITION is 31.4%.

For `Nc1nnc(C2CC(=O)N(c3ccccc3)C2)s1` (stereo not drawn), the INHIBITION is on record as 44.9%.

`CCC(C)NS(=O)(=O)c1ccc(C(=O)N(C)C2(C#N)CCC2)cc1` (stereo not drawn): the INHIBITION came out at 46.3%.

Take `CC(=O)N(CCc1ccccc1)CC(=O)Nc1ccccc1C#N`: the INHIBITION turned out to be 45.8%.

For `Cc1nc(CN2CCCC(CCc3ccc(F)c(F)c3)C2)c[nH]1` (stereo not drawn), the INHIBITION came to 55.7%.

For the compound `COCc1cnc2n1CCN(C(=O)c1cc3cc(Cl)ccc3o1)C2C` (stereo not drawn), the INHIBITION is recorded as 46.6%.

Take `CC(C)(C)CN1CC(COc2ccccc2)Oc2ccncc2S1(=O)=O` (stereo not drawn): the INHIBITION was 59.3%.

Take `CCN(C(=O)CCCOc1ccccc1F)c1ccncc1`: the INHIBITION is on record as -26.8%.

Consider `O=C(Nc1cc(F)ccc1OCC1CCCO1)N1CCSCC1` (stereo not drawn), for which the INHIBITION is 41.2%.

Consider `CCOc1ncccc1NC(=O)NC1CCN(C(C)=O)CC1`, for which the INHIBITION was determined as 5.7%.

As to `Cc1csc(CNC(=O)CCCc2cccs2)n1`, the INHIBITION turned out to be 3.48%.

`O=C(Nc1cnc2n1CCCC2)C1CCCN1C1CCNCC1` (stereo not drawn): the INHIBITION is given as 15.7%.

For `COc1cccc2c1OCC(CNC(=O)CSc1ccccn1)C2` (stereo not drawn), the INHIBITION stood at -52.3%.

As to `Cc1ccc(NC2CCN(C(=O)c3ccc(C)o3)CC2)nn1`, the INHIBITION is given as 51.65%.

In the case of `Cc1nc(CN2C(=O)CC[C@@H]3[C@H]2CCN3C(=O)C2CCCO2)cs1` (stereo partly drawn), the INHIBITION is given as 15.4%.
